Screening data deposited in PubChem by National Center for Advancing Translational Sciences (NCATS).
HT1080-NT tox – kills 2HG-producing HT-1080-NT fibrosarcoma cells; HT-1080-NT fibrosarcoma viability, CellTiter-Glo ATP luminescence, 48 h; hit rate 1.6% among 360,000; Potency, µM (doses to about 46.1 µM), actives largely listed as cytotoxic;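 also: NT is the 2HG producing partner of a matched IDH1 knockdown line; nearly all actives have a fitted effect of over 55% in size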
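Viability of the 2HG-overproducing fibrosarcoma line after 48 hours of compound exposure at 37 degrees C was determined by luminescence with CellTiter-Glo, and concentration-effect curves were then fitted and categorized.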
SW480 rereplic – DNA re-replication induction in SW480 cells. SW480 DNA re-replication, Hoechst DNA content imaging, 48 h. Potency, µM (series often up to 46.1 µM), hits mostly activators. hit rate 1.8% among 340,000; also: nearly all actives have a fitted effect of over 55% in size
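250 cells/well; 23 nL cpd via pin tool; 48 hr, 37 C, 5% CO2; Hoechst 40 min; imager read of total nuclear intensity, ex 405/em 500-530 nm.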
KB-V1 cytotox – kills drug-selected multidrug resistant KB-V1 cells. KB-V1 MDR cells viability, CellTiter-Glo, 72 h. hit rate 3.4% among 400,000. Potency, µM (highest dose often 46.1 µM), usual class: cytotoxic. AID 1347076; also: nearly all actives have a fitted effect of over 60% in size
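Cytotoxicity toward P-gp-expressing KB-V1 cells was determined as loss of CellTiter-Glo luminescence after 72 h at 37 degrees C. Compounds were tested in quantitative HTS format across a concentration range, with curves fitted to normalized data.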
HT1080 IDH1KD tx – HT-1080 IDH1 knockdown cell toxicity (counter line) | HT-1080 IDH1 knockdown viability, ATP luminescence, 48 h | Potency, µM (titrated, usually from 46.1 µM), usual class: cytotoxic | hit rate 2% among 360,000 | AID 686971
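CellTiter-Glo luminescence after 48 h compound exposure at 37 degrees C of IDH1-knockdown HT-1080 cells in 5% FBS RPMI. %Activity scaled between DMSO wells and cell-free media wells, with curves fitted and assigned curve classes.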
KB-3-1 tox – KB-3-1 parental cell cytotoxicity | KB-3-1 viability, CellTiter-Glo ATP luminescence, 72 h | Potency, µM (series often up to 46.1 µM), usual class: cytotoxic | hit rate 1.4% among 400,000; also: nearly all actives have a fitted effect of over 60% in size
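Luminescent ATP read-out (CellTiter-Glo) measures survival of drug-naive KB-3-1 cells after 72 h compound exposure at 37 °C. Titration series was screened from lowest to highest concentration, with DMSO vehicle plates as background controls.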
MCF10A rerep – induces DNA re-replication in MCF 10a normal breast cells; MCF 10A DNA re-replication, Hoechst nuclear intensity, 48 h; Potency, µM (titrated, usually from 46.1 µM), hits mostly activators; hit rate 2.9% among 350,000; AID 624296; also: nearly all actives have a fitted effect of over 50% in size
Each line names hits and unclear results; the compound was inactive in the other large screens. Compounds with a hit are over-represented: about 8% of the library has one in this group of screens. Calls follow the shape of the dose curve; as a rule, active = well fitted curve in the direction sought with a large enough effect; inconclusive = small, poorly fitted or top-dose-only effect, or another doubt; inactive = no such curve, though single readings can be large; an effect the other way counts as inactive or inconclusive.

CCN(CC)S(=O)(=O)c1ccc(C(=O)NCCSc2c(-c3ccccc3)[nH]c3ccccc23)cc1	KB-3-1 tox inconclusive (no result: HT1080-NT tox, SW480 rereplic, HT1080 IDH1KD tx, MCF10A rerep)
CCN(CC)S(=O)(=O)c1ccc(-c2nnc(SCC(=O)N3c4ccccc4CC3C)o2)cc1 (stereo not given)	KB-V1 cytotox inconclusive
c1ccc(OCCOCCN2CCN(C(c3ccccc3)c3ccccc3)CC2)cc1	SW480 rereplic 8.2µM, KB-V1 cytotox inconclusive, KB-3-1 tox inconclusive, MCF10A rerep inconclusive
CNC(=O)c1nc(C)n(-c2cc(Cl)ccc2Cl)n1	SW480 rereplic inconclusive
O=C(CN1CCN(S(=O)(=O)c2cc(Cl)ccc2Cl)CC1)Nc1cccc(F)c1	none (no result: HT1080-NT tox, SW480 rereplic, HT1080 IDH1KD tx, MCF10A rerep)
COc1cc(OC)c(NC(=O)Nc2sc3nc4n(c(=O)c3c2C)CCC(C)CC4)cc1Cl (stereo not given)	none (no result: HT1080-NT tox, SW480 rereplic, HT1080 IDH1KD tx, MCF10A rerep)
COc1cccc(C(=O)Nc2ccc(NC(=O)c3cc4ccccc4o3)c(OC)c2)c1	SW480 rereplic inconclusive, KB-3-1 tox inconclusive, MCF10A rerep 10µM
Cc1ccc2nc(SCc3nc4ccccc4c(=O)[nH]3)[nH]c2c1	KB-V1 cytotox inconclusive, MCF10A rerep inconclusive
CN(NC(=O)c1cccc(Cl)c1)c1nc(-c2ccccc2)nnc1C(F)(F)F	SW480 rereplic inconclusive, KB-V1 cytotox inconclusive, KB-3-1 tox 23.1µM, MCF10A rerep inconclusive
CCOC(=O)c1ccc2nc(NC(C)=O)sc2c1	none
COc1ccccc1Oc1coc2cc(OC(=O)N3CCOCC3)ccc2c1=O	KB-V1 cytotox 23µM, KB-3-1 tox inconclusive
Cc1cc(/C=N/NC(=O)c2cccc(F)c2)c(C)n1-c1ccccc1	MCF10A rerep 18µM
COc1cccc(CNC(=O)C(Cc2ccccc2)NS(=O)(=O)c2ccc3c(c2)CCN3C(C)=O)c1 (stereo not given)	none (no result: HT1080-NT tox, SW480 rereplic, HT1080 IDH1KD tx, MCF10A rerep)
CCOc1ccc(-c2nnc3ccc(SCC(=O)NCc4ccco4)nn23)cc1	KB-V1 cytotox 16µM, HT1080 IDH1KD tx inconclusive, MCF10A rerep inconclusive
CCOC(=O)c1c(C=O)c(C)n(Cc2ccc(C)cc2)c1C	SW480 rereplic inconclusive, KB-V1 cytotox inconclusive, HT1080 IDH1KD tx inconclusive, KB-3-1 tox inconclusive, MCF10A rerep inconclusive
CC(C)OC(=O)c1cc2c(ccn2C)n1CC(=O)N(Cc1ccccc1)c1ccccc1	SW480 rereplic inconclusive, KB-V1 cytotox 14.6µM, KB-3-1 tox inconclusive, MCF10A rerep 18.4µM
CCn1c(C(=O)NCc2ccc(F)cc2)cc2oc3ccccc3c21	KB-V1 cytotox inconclusive (no result: HT1080-NT tox, SW480 rereplic, HT1080 IDH1KD tx, MCF10A rerep)
Cc1nn(Cc2ccc(Cl)cc2)c(C)c1NC(=O)C(c1ccccc1)c1ccccc1	KB-V1 cytotox 12µM, MCF10A rerep inconclusive
Fc1ccc(-c2csc3ncnc(N4CCc5ccccc5C4)c23)cc1	KB-V1 cytotox inconclusive, MCF10A rerep 10µM
CCN1CCCC1CN(Cc1cc2ccc(C)cc2[nH]c1=O)C(=S)Nc1ccccc1OC (stereo not given)	HT1080-NT tox inconclusive, SW480 rereplic inconclusive, HT1080 IDH1KD tx inconclusive, KB-3-1 tox inconclusive, MCF10A rerep inconclusive
CCOc1ccc(C(O)(c2ccccc2)C(CN2CCCC2)c2ccccc2)cc1 (stereo not given)	HT1080-NT tox inconclusive, SW480 rereplic 20.6µM
Cc1ccccc1[C@H](NC1c2ccccc2C=Cc2ccccc21)P(=O)(c1ccccc1)c1ccccc1	HT1080-NT tox 15µM, KB-V1 cytotox inconclusive, HT1080 IDH1KD tx 13µM, KB-3-1 tox inconclusive (no result: SW480 rereplic, MCF10A rerep)
Cc1cc2nccc(C)c2cc1C	none (no result: HT1080-NT tox, SW480 rereplic, HT1080 IDH1KD tx, MCF10A rerep)
Cc1ccsc1/C=N\NC(=O)c1cc(C(C)(C)C)[nH]n1	none
CCCCn1c(-c2ccc(Cl)c(Cl)c2)nc2cc3[nH]c(=O)c(C(C)C)nc3cc21	MCF10A rerep 15µM
CCOc1ccc(OCCC(=O)OCC(=O)Nc2ccc3c(c2)OCCO3)cc1	KB-V1 cytotox inconclusive
CCN(CC)S(=O)(=O)c1ccc(Oc2ccc(S(=O)(=O)N(CC)CC)cc2)cc1	HT1080-NT tox inconclusive, KB-V1 cytotox 2.3µM, KB-3-1 tox inconclusive
O=C(NC(=S)Nc1ccc(Cc2ccncc2)cc1)c1ccccc1	KB-V1 cytotox 18.4µM, KB-3-1 tox inconclusive, MCF10A rerep inconclusive
